Assay outcomes deposited in PubChem BioAssay by several laboratories.
CYP2C9 inhib: blocks human cytochrome P450 2C9 | inhibition, % at 5 µM | 96,000 compounds, 20% hits | AID 777 | P11712 | CYP2C9 Supersomes, luciferin-H conversion, luminescence;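 active = blocking of liver enzyme CYP2C9 beyond about 50% at 5 µM, limit read from the data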
Target sequence (P11712 whole entry, looked up): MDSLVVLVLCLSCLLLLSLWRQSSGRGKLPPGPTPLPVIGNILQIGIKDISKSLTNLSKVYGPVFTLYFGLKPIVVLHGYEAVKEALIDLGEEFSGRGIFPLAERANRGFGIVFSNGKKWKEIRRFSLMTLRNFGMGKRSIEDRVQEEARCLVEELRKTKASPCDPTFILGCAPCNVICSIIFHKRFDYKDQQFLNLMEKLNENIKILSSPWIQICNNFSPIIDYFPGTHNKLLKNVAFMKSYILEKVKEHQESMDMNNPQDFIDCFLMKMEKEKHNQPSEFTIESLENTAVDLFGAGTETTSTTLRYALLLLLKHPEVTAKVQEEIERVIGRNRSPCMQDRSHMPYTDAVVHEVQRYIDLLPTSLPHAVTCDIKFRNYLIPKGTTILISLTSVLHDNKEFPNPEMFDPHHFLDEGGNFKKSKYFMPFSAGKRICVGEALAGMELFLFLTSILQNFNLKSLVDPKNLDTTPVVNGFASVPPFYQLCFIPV
CYP2C9 activ: CYP2C9 (human) activation; P11712; recombinant CYP2C9, luciferin-H conversion, luminescence; stronger effect = higher value; factor 1 = untreated enzyme, 0 = blocked; activation factor at 5 µM; 96,000 compounds, 1.4% hits;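 active = activation factor of 2 or more for CYP2C9 at a 5 µM dose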;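 also: 0 = sulfaphenazole-blocked wells and 1 = vehicle-only wells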
CYP2C19 inhib: human CYP2C19 inhibition; CYP2C19 Supersomes, luciferin-H EGE luminescence, 30 min; inhibition, % at 5 µM; 96,000 compounds, 21% hits;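 active = CYP2C19 inhibition above a set limit at 5 µM in the primary screen, cut at about 50% in these data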;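 also: plate controls were negative control wells for no effect and 2.5 mM tranylcypromine positive control for full effect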
PostGolgi yeast: growth inhibition of a yeast mutant, post-Golgi transport screen; post-Golgi transport phenotypic cell assay; inhibition, % at 10 µM; 98,000 compounds, 0.9% hits;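 also: yeast cells grown in 1536-well plates; yeast grown about 18 h at 30C before absorbance read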
CYP2C19 activ: increases human CYP2C19 enzyme activity; P33261; activation factor at 5 µM; 96,000 tested, under 10 active; recombinant CYP2C19, luciferin-H EGE luminescence; stronger effect = higher value; 0 = fully inhibited enzyme, 1 = untreated enzyme;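 active = activation factor of at least 2 at 5 µM in the primary screen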;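 also: 0 = wells with 2.5 mM tranylcypromine and 1 = vehicle-only wells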
PostGolgi ctrl: yeast control strain growth, post-Golgi counter-screen; efflux-deficient yeast background strain, growth absorbance A615, 16 h; inhibition, % at 10 µM; 98,000 compounds, 5% hits; AID 738
The depositor's hits bear a star; . = not tested or not shown. Most compounds without a hit are left out; they make up all but 32% or so of the library. Rule as the data show it, unless noted: active = inhibition above about 30%; inactive = the rest.

SMILES	CYP2C9 inhib	CYP2C9 activ	CYP2C19 inhib	PostGolgi yeast	CYP2C19 activ	PostGolgi ctrl
COc1ccc(OC)c(C(c2nnnn2C2CCCC2)N2CCN(c3ccccc3)CC2)c1 (configuration not stated)	81.7*	0.2	89.5*	-1.9	0.1	16.5
O=c1c(Cl)c(N/N=C/c2ccc(Br)cc2)cnn1-c1ccccc1	11.6	0.9	-0.6	11.3	1	3.4
O=C(Nc1ccc(N2CCCCC2)c(Cl)c1)c1ncn[nH]1	-8.1	1.1	9.8	-4.2	0.9	13.2
Cc1ccc(C(=O)N/C(=C\c2cn(-c3ccccc3)nc2-c2ccccc2)C(=O)N2CCOCC2)cc1	11.0	0.9	15.1	-4.4	0.8	-0.7
CCC(C)[C@H](NC(=O)NCc1cccs1)C(=O)O (some centres not stated)	2.0	1	-0.4	-1.2	1	-0.5
COc1ccc(Cl)cc1NC(=O)CSc1nnc(Cn2c(=O)sc3ccccc32)n1C	.	.	.	9.3	.	-4.3
N#CC1=C(N)C(C#N)(C#N)C(c2cccnc2)C2CCCC=C12 (configuration not stated)	30.2	0.7	10.9	3.3	0.9	13.7
COc1ccccc1OCC(=O)NCC1CCCCC1	-11.1	1.1	94.7*	-4.5	0.1	17.9
CCSc1ccc(NC(=O)c2cccnc2)cc1	12.1	0.9	-2.3	7.6	1	4.4
CCOC(=O)N1CCN(S(=O)(=O)c2cc(-c3nn4c(C)nnc4c4ccccc34)ccc2C)CC1	80.1*	0.2	56.1*	1.7	0.4	6.0
Fc1ccc2nc3[nH]c4ccccc4c3nc2c1	7.8	0.9	-4.1	1.6	1	17.6
Cc1ccc(S(=O)(=O)NCCC(=O)NCc2ccccc2)cc1	-36.5	1.4	16.4	2.1	0.8	5.1
COc1ccc(C(c2nnnn2C2CCCCC2)N2CCN(c3ccc(OC)cc3)CC2)cc1 (configuration not stated)	85.4*	0.1	72.2*	13.5	0.3	16.0
CC(C)c1nnc(NC(=O)CCCCCN2C(=O)C3C4C=CC(C4)C3C2=O)s1 (configuration not stated)	19.1	0.8	-1.9	-4.7	1	-2.4
CCC(C)NC(=O)CC1Oc2ccc(Cl)cc2NC1=O (configuration not stated)	-21.1	1.2	4.6	-0.2	1	0.5
Cc1sc(/N=C/c2ccccc2O)c(C#N)c1C	1.4	1	27.1	4.3	0.7	-1.7
COc1ccccc1C(c1nnnn1C(C)(C)C)N1CCCCCC1 (configuration not stated)	76.8*	0.2	52.2*	-9.5	0.5	20.6
Cc1cc(C)nc(SCC(=O)c2ccc([N+](=O)[O-])cc2)n1	20.5	0.8	92.2*	-0.6	0.1	0.0
CCc1ccc2c(CN3CCc4ccccc43)cc(=O)oc2c1	43.8	0.6	94.1*	-14.4	0.1	13.6
CO/N=C(/CNC(=O)c1ccc(F)cc1)c1ccc(Cl)cc1	64.2*	0.4	85.5*	2.3	0.1	17.7
CSc1nc(C)c(CCOC(=O)c2cccc(Cl)c2)c(=O)[nH]1	23.4	0.8	2.6	1.6	1	-2.0
Cc1ccc2nc(C)cc(Nc3ccc4c(c3)OCCO4)c2c1	68.1*	0.3	20.4	6.4	0.8	-4.9
Cc1cc(NC(=O)COC(=O)C(Nc2ccc(C(F)(F)F)cc2Cl)C(C)C)no1 (configuration not stated)	52.1*	0.5	56.9*	3.4	0.4	59.1*
CCC1CCCCN1C(=O)CSc1nnc(-c2cccc(Cl)c2)o1 (configuration not stated)	-128.5	2.3*	97.5*	-8.8	0	6.5
CC1=C(C(N)=O)C(c2ccccc2F)NC(=O)N1 (configuration not stated)	53.2*	0.5	-3.5	23.3	1	-7.0
SMILES	CYP2C9 inhib	CYP2C9 activ	CYP2C19 inhib	PostGolgi yeast	CYP2C19 activ	PostGolgi ctrl
O=C1c2ccccc2C(=O)N1CCCc1nc(-c2cccnc2)no1	3.2	1	-4.8	-11.0	1	-5.8
CC1CCCCN1CCNC(=O)c1cnn2ccccc12 (configuration not stated)	28.1	0.7	-8.6	-5.7	1.1	1.0
Cc1ccc(CN(Cc2cc3cccc(C)c3[nH]c2=O)C(=O)N(C)C)cc1	14.4	0.9	51.6*	.	0.5	.
COc1ccc(C(=O)CSc2nnc(-c3ccc(C)cc3)o2)cc1	49.8	0.5	43.7	3.2	0.6	1.8
Cc1cc(C(=O)Nc2nnc(C(F)(F)F)s2)no1	53.9*	0.5	17.5	0.7	0.8	16.8
Cc1[nH]nc(N=CC2=C(O)CC(C)(C)CC2=O)c1-c1ccccc1	35.9	0.6	3.9	2.8	1	15.4
CCOC(=O)N1CCN(C(=O)c2nc3ccccc3s2)CC1	3.5	1	15.9	3.8	0.8	7.8
COc1ccc(NC(=O)CC2C(=O)N(c3cccc(C)c3)C(=O)N2C2CCCCC2)cc1 (configuration not stated)	46.8	0.5	55.8*	0.0	0.4	15.3
COc1ccc(S(=O)(=O)NCCSCc2ccco2)cc1	35.5	0.6	88.8*	-8.8	0.1	11.0
O=C(CN1CCN(c2ccc(F)cc2)CC1)N1N=CCC1c1ccccc1 (configuration not stated)	13.3	0.9	63.2*	-5.2	0.4	-6.4
CCCCCc1nc(N)c(C#N)c(-c2ccco2)c1CCCC	11.5	0.9	-11.7	-1.8	1.1	7.6
COc1ccc(-c2nnc(SCC(=O)N3CCCCC3)o2)cc1OC	3.6	1	16.2	-1.6	0.8	0.5
CNC(=O)NC(=O)CSc1ccc(NC(C)=O)cc1	-0.4	1	2.0	4.1	1	3.5
CCOC(=O)/C(C(N)=NCc1ccco1)=C(/O)c1ccccc1	39.9	0.6	54.7*	-3.2	0.5	0.6
CC1(c2cccs2)CC(c2cccs2)=C(C#N)C(=O)N1 (configuration not stated)	-57.3	1.6	79.2*	-6.3	0.2	7.1
Cc1ccc2cccc(SCC(=O)NCc3ccco3)c2n1	-50.9	1.5	81.8*	2.7	0.2	13.8
O=c1c2c3nc4ccccc4nc3n(/N=C/c3cccs3)c2ncn1-c1ccccc1	6.1	0.9	-4.3	.	1	.
Cc1cc(C)n(C(=O)CCN2C(=O)c3ccccc3C2=O)n1	-24.4	1.2	41.0	-1.8	0.6	9.2
O=C(Cn1nnc(-c2ccccc2-n2cnnn2)n1)N1CCCCC1	-51.1	1.5	-17.8	6.6	1.2	1.6
Cc1cccc(Nc2ncnc3ccccc23)c1	45.8	0.5	59.3*	2.4	0.4	-3.4
Cc1ccc(-c2nn3c(C)nnc3c3ccccc23)cc1S(=O)(=O)N(C)CCO	85.5*	0.1	3.2	0.3	1	11.8
O=C1C2C3C=CC(C3)C2C(=O)N1CN(Cc1ccccc1)CN1C(=O)C2C3C=CC(C3)C2C1=O (configuration not stated)	3.8	1	0.0	-9.5	1	36.6*
CCCC(=O)Nc1ccc(C(=O)O)cc1NC(=O)CCC	-1.6	1	-15.6	-4.4	1.2	6.4
O=[N+]([O-])c1cc(-c2nnc(C34CC5CC(CC(C5)C3)C4)o2)cc([N+](=O)[O-])c1	-7.5	1.1	-7.0	7.0	1.1	47.0*
Cc1noc(C)c1CS(=O)(=O)c1ccc(Br)cc1	5.9	0.9	98.5*	-7.1	0	-10.8
O=C(Oc1nsnc1N1CCOCC1)N(c1ccccc1)c1ccccc1	45.3	0.5	37.1	15.1	0.6	30.4*
